This assay is described as follows: reversal of MRP1-mediated doxorubicin resistance, primary screen, H69AR cells, doxorubicin co-treatment (AID 602).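 As to differential viability (reversal): larger differential means the compound sensitizes cells more to doxorubicin.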 Conditions: CellTiter-Glo, 72 h, at 10 µM; for differential viability (reversal): stronger effect = higher value.
[1] abbreviates: H69AR cells + 2 uM doxorubicin, measured here: viability with 2 uM doxorubicin, stronger effect = lower value.
Setting [2] is: H69AR cells, measured here: cytotoxicity without doxorubicin.

In all, about 85,000 compounds went through this assay and about 35 (0.04%) were called active.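 The calls were made as follows: active = viability drop by adding the cancer drug above about 55%, with treated viability meeting a 40% cutoff (limit read from the data); inactive = the rest, inconclusive results apart.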 This excerpt belongs to a sample that is enriched for actives.

As for `CCOC(=O)CSc1nc2ccc(C)cc2[nH]1`, for the setting “H69AR cells + 2 uM doxorubicin”, the differential viability (reversal) is 2.1% (inactive). The viability reads like this: under setting [1], 87.3%; under setting [2], 89.4%.
Consider `COc1ccc(C2CC(=O)n3c(nc4ccccc43)S2)cc1OC` (centres undefined), for which the differential viability (reversal) (H69AR cells + 2 uM doxorubicin) was 4.1% (inactive). The viability runs as follows: under setting [1], 111%; under setting [2], 115%.
On the same counts, the results for `Cc1ccc(O)c(CNc2nc3ccccc3n2C)c1` are 3.81% (inactive), 84.6% and 88.4%.
On the same counts, the results for `Cc1cc(NC(=O)CSc2nc(C(C)C)nc3sc4c(c23)CCC(C)C4)no1` (centres undefined) are -2.83% (inactive), 8.84% and 6.01%.
Regarding `CC1=CC(C)(C)Nc2ccc(OC(=O)C(Cc3ccccc3)N3C(=O)C4CCCCC4C3=O)cc21` (centres undefined), under “H69AR cells + 2 uM doxorubicin”, the differential viability (reversal) was 11.8% (inactive). In addition, the viability amounted to 68.5% under setting [1] and 80.3% under setting [2].
Take `Cc1nnc(SCC(=O)Nc2ncc3c(n2)CC(C)(C)CC3=O)s1`: the differential viability (reversal) (H69AR cells + 2 uM doxorubicin) is 16.1% (inactive). The viability is, setting by setting: under setting [1], 79.2%; under setting [2], 95.3%.
On the same counts, the results for `Cc1ccc(C(=O)N/N=C/c2sc(=O)n(Cc3cccc(C(=O)O)c3)c2Cl)cc1` are -5.62% (inactive), 92.7% and 87.1%.
`CC(=O)c1cccc(NC(=O)N2CCCC2C(=O)NCCc2ccccc2)c1` (centres undefined): the differential viability (reversal) (H69AR cells + 2 uM doxorubicin) was 1.66% (inactive). Further, the viability is, setting by setting: under setting [1], 89.9%; under setting [2], 91.5%.
In the case of `COc1ccccc1C(c1nnnn1C(C)(C)C)N1CCN(Cc2ccccc2)CC1` (centres undefined), the differential viability (reversal) (H69AR cells + 2 uM doxorubicin) is 9.02% (inactive). For the same compound, the viability was found to be 76.2% under setting [1] and 85.2% under setting [2].
On to `O=C(CN1CCSCC1)N/N=C/c1ccc(F)cc1`, for which the differential viability (reversal) (H69AR cells + 2 uM doxorubicin) was 8.43% (inactive). Also, the viability is 90.1% under setting [1] and 98.5% under setting [2].
On the same counts, the results for `COC(=O)c1sccc1NC(=O)CCC1CCCC1` are 11.8% (inactive), 81.7% and 93.5%.
Consider `CCCCNC(=O)OC(C)CNC(=O)OC` (centres undefined), for which the differential viability (reversal) (H69AR cells + 2 uM doxorubicin) is -15% (inactive). Also, the viability was 111% under setting [1] and 95.6% under setting [2].
As to `O=S(=O)(N1CCCCC1)N1CCNCC1`, the differential viability (reversal) (H69AR cells + 2 uM doxorubicin) is -0.65% (inactive). Further, the viability under setting [1] amounted to 101% and the viability under setting [2] was determined as 100%.
For the compound `CC(C)=C1SC(N2CCN(c3cccc(C)c3)CC2)=NC1=O`, for the setting “H69AR cells + 2 uM doxorubicin”, the differential viability (reversal) was 15.1% (inactive). For the same compound, the viability under setting [1] stood at 81.8% and the viability under setting [2] was 96.9%.
On the same counts, the results for `Cc1cc(C)c(NC(=O)CN2CCOCCOCCOCCOCC2)c(C)c1` are 8.19% (inactive), 89% and 97.2%.
For the compound `O=S(=O)(Cc1cc(Sc2ccccc2)nc(-c2ccccc2)n1)c1ccccc1`, the differential viability (reversal) (H69AR cells + 2 uM doxorubicin) was -7.14% (inactive). Also, the viability is, setting by setting: under setting [1], 91.4%; under setting [2], 84.3%.
On the same counts, the results for `Cc1ccc(Nc2nnc(SCc3ccccc3)s2)cc1` are 25.2% (inactive), 73% and 98.2%.
As for `O=C(NC1CCCC1)C(c1ccccn1)N(C(=O)c1csnn1)C1CCCC1` (centres undefined), the differential viability (reversal) (H69AR cells + 2 uM doxorubicin) is 0.73% (inactive). For the same compound, the viability by setting is: under setting [1], 80.5%; under setting [2], 81.2%.
On the same counts, the results for `Cc1cc(C)n(-c2nnc(C)n2NC(=O)c2cccc(Cl)c2)n1` are -4.55% (inactive), 92.7% and 88.1%.
On to `CCc1ccc(CNC(=O)C2CC(=O)N(CCc3ccc(C)cc3)C2)cc1` (centres undefined), for which, under “H69AR cells + 2 uM doxorubicin”, the differential viability (reversal) is 1.99% (inactive). Also, the viability under setting [1] is 97.6% and the viability under setting [2] amounted to 99.5%.
On the same counts, the results for `O=C1CC(Sc2ncn[nH]2)C(=O)N1c1ccccc1` (centres undefined) are 9.11% (inactive), 87% and 96.1%.
Regarding `CC(C)C(=O)NC(NC(=S)NC1CCS(=O)(=O)C1)C(Cl)(Cl)Cl` (centres undefined), the differential viability (reversal) (H69AR cells + 2 uM doxorubicin) was 6.22% (inactive). In addition, the viability runs as follows: under setting [1], 95.7%; under setting [2], 102%.
On the same counts, the results for `COc1ccc(/C(N)=N/OC(=O)Oc2ccccc2)cc1` are -10.6% (inactive), 93.2% and 82.6%.
On to `Cc1nc2ccccc2n1C(=O)N1CCOCC1`, for which the differential viability (reversal) (H69AR cells + 2 uM doxorubicin) was -2.57% (inactive). Further, the viability by setting is: under setting [1], 85.1%; under setting [2], 82.5%.
`COCCCNC(=O)CN1CCN(Cc2ccccc2Cl)C1=O`: the differential viability (reversal) (H69AR cells + 2 uM doxorubicin) is 11.7% (inactive). For the same compound, the viability under setting [1] was 86.8% and the viability under setting [2] was determined as 98.5%.
On the same counts, the results for `COc1ccc(NC(=O)Nc2ccc3nc(C)c(C)nc3c2)cc1` are 5.42% (inactive), 85.3% and 90.7%.
On the same counts, the results for `CC(CO)N1CCS(=O)(=O)CC1` (centres undefined) are 9.77% (inactive), 83.8% and 93.6%.
`O=C(Nc1ccc2oc(-c3ccc4ccccc4c3)nc2c1)c1cccs1`: the differential viability (reversal) (H69AR cells + 2 uM doxorubicin) is -0.32% (inactive). Besides, the viability reads like this: under setting [1], 2.97%; under setting [2], 2.65%.

These data come from PubChem BioAssay AID602 (SRMLSC, 2007).
